According to PubChem BioAssay (NCATS):
Results filed as inconclusive are left out. A number with no mark means an inactive call. Active and inactive are the calls of the source. Calls follow the shape of the dose curve; as a rule, active = well fitted inhibition curve with a large enough effect; inconclusive = small, poorly fitted or top-dose-only effect; inactive = flat fitted curve, though single readings scatter.

System: NIH3T3
Experiment: Cytotoxic Profiling of Annotated Libraries Using Quantitative High-Throughput Screening (AID 1296008); also: nearly all actives have a fitted effect of over 60% in size
Details: Five cell lines viability, CellTiter-Glo ATP luminescence, 48-72 h; max response: hits give low values
Procedure, shortened: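 Cells exposed to compounds for 48 or 72 hr at 37 degrees Celsius. Viability read as ATP-coupled luminescence with CellTiter-Glo after 10 min at room temperature.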
% is scaled to controls: 0 for no effect and ±100 for the full control effect; potency is read from the fitted curve at half-maximal effect.

SMILES	max response [%]	Potency
CC1(C)CC[C@]2(C(=O)O[C@@H]3O[C@H](CO)[C@@H](O)[C@H](O)[C@H]3O)CC[C@]3(C)C(=CCC4[C@@]5(C)C[C@@H](O)[C@H](O)[C@](C)(C=O)C5CC[C@]43C)[C@@H]2[C@@H]1O (stereo partly drawn)	0.296	–
CC12CCC3c4ccc(O)cc4CCC3C1CC(OC1OC(C(=O)O)C(O)C(O)C1O)C2O (stereo not drawn)	4.17	–
NC(=O)c1cccc(-c2cc(OC(=O)NC3CCCCC3)ccc2O)c1	-3.22	–
CC(=O)NC1C(OC(C)(C)C2CCC3(C)C=C(C4CCC5C4(C)CC(O)C4OC(C(C)(C)O)CCC45C)CCC3O2)OC(CO)C(O)C1O (stereo not drawn)	-10.4	–
CC(=O)c1cc2c(cc1O)OC(C)(C)C=C2	-4.07	–
C=C1C(O)C[C@@H]2C(C(=O)O)=CO[C@@H](O[C@@H]3O[C@H](CO)[C@@H](O)[C@H](O)[C@H]3OC(=O)c3ccc(O)cc3)[C@H]12 (stereo partly drawn)	4.25	–
CCOCCn1nc(CC)c2nc(N3CCC(C(=O)O)CC3)nc(Nc3cc(C)ccn3)c21	3.17	–
CCN1CCN(Cc2ccc(NC(=O)c3ccc(C)c(NC(=O)c4cncc(-c5cccs5)c4)c3)cc2C(F)(F)F)CC1	–	1160 nM (active)
